PAFAH2 inh: inhibitors of human PAFAH2; Q99487; recombinant PAFAH2, FP-rhodamine activity probe, fluorescence polarization; AID 492956; inhibition, % at 3.39 µM; actives 0.99% (n = 340,000);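 active = inhibition above the mean over all tested compounds plus 3 SD, cut at about 30% in these data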;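 also: inhibitors block probe labeling of enzyme so polarization drops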
PKA-R1A act: PKA-R1A complex activation | P00514+P68181 | PKA-R1A dissociation, Cy5-IP20 fluorescence polarization; scaled: DMSO 0%, 113 µM cGMP 100% | activation, % at 11.4 µM | actives 0.083% (n = 340,000);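 active = percent activation above the mean of all tested compounds plus 3 SD, cut at about 19% in these data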;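 also: higher means more PKAc released from R1A so a rise in polarization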
PAFAH1B3 inh: blocks human PAF acetylhydrolase 1B catalytic subunit 3; Q15102; recombinant PAFAH1B3, FP-rhodamine probe, fluorescence polarization; inhibition, % at 3.39 µM; actives 0.28% (n = 340,000);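 active = inhibition above the screen-wide average of all tested compounds plus 3 SD, cut at about 25% in these data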
Target sequence (Q15102 whole entry, looked up): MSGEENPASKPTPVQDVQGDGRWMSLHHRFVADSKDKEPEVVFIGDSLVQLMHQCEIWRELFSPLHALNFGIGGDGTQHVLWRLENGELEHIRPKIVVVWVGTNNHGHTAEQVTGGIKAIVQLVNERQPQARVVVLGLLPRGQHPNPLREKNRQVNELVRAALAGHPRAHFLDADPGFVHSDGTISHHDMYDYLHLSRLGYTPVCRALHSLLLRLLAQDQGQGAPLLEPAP
pPAFAH FP inh: pPAFAH (human) enzyme inhibition; actives 1.5% (n = 330,000); recombinant pPAFAH, FP-rhodamine probe fluorescence polarization; inhibition, % at 3.39 µM; Q13093;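 active = inhibition above the mean inhibition across the screen plus 3 SD, cut at about 25% in these data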;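 also: inhibitors block binding of the rhodamine activity-based probe so polarization drops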
PKA-R2B act: activates the human PKA-R2B holoenzyme complex. P22694+P31323. AID 504700. PKA-R2B holoenzyme dissociation, Cy5-IP20 fluorescence polarization; R2B truncated from residue 108, S112A mutant; 0% DMSO only, 100% 113 µM cGMP. actives 0.079% (n = 340,000). activation, % at 11.4 µM;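 active = activation above a cutoff set at the mean over all compounds plus 3 SD, cut at about 18% in these data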;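 also: higher means more holoenzyme dissociation and a rise in polarization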
Target sequence (P31323 whole entry, looked up, other chains not shown, the tested form may be a part): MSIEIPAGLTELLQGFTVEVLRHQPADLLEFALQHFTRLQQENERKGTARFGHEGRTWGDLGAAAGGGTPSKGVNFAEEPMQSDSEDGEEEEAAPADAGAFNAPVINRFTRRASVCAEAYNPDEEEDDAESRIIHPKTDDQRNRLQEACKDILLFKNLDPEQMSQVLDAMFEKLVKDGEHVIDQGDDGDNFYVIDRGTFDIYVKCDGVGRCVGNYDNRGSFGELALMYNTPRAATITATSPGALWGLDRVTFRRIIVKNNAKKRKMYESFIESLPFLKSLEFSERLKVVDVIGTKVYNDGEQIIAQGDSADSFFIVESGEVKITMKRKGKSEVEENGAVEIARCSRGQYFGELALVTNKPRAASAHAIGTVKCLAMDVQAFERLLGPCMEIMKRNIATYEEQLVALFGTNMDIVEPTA
PAFAH1B2 FP inh: PAFAH1B2 (human) inhibition. P68402. actives 1.2% (n = 340,000). recombinant PAFAH1B2, FP-rhodamine activity probe, fluorescence polarization. inhibition, % at 3.39 µM. AID 492953;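 active = inhibition above the mean of all tested compounds plus 3 SD, cut at about 24% in these data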
PAFAH2 confirm: confirmation of human PAFAH2 inhibitors. inhibition, % at 3.39 µM. actives 65% (n = 2,300). recombinant PAFAH2, FP-rhodamine activity probe, fluorescence polarization. shares compounds with PAFAH2 inh. AID 493030;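 active = mean inhibition over three repeats above a set limit taken from the earlier primary screen, cut at about 30% in these data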;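 also: inhibitor blocks binding of rhodamine activity probe so polarization falls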
A number is an active result. The list is not random: actives were taken first. Their share in the collection is about 2.6%.

What do the screens show for `COc1cc(/C=C/C(=O)OCC(=O)NC2CC2)cc(S(=O)(=O)N2CCc3ccccc32)c1OC`?
PAFAH2 inh: 53.0; PKA-R1A act: inactive; PAFAH1B3 inh: inactive; pPAFAH FP inh: inactive; PKA-R2B act: inactive; PAFAH1B2 FP inh: inactive; PAFAH2 confirm: 37.5

How did CCOc1ccc(S(=O)(=O)N2CCCC(C(=O)N3CCCC3)C2)cc1 (configuration not stated) do in these assays?
PAFAH2 inh: inactive; PKA-R1A act: inactive; PAFAH1B3 inh: inactive; pPAFAH FP inh: inactive; PKA-R2B act: inactive; PAFAH1B2 FP inh: inactive

Results for COc1ccccc1/C=C/C(=O)OCC(=O)N1CCc2ccccc21 ?
PAFAH2 inh: 77.5; PKA-R1A act: inactive; PAFAH1B3 inh: inactive; pPAFAH FP inh: inactive; PKA-R2B act: inactive; PAFAH1B2 FP inh: inactive; PAFAH2 confirm: 70.6

What do the screens show for `COc1c(O)cc2oc(-c3ccc(O)cc3)cc(=O)c2c1O`?
PAFAH2 inh: inactive; PKA-R1A act: inactive; PAFAH1B3 inh: inactive; pPAFAH FP inh: inactive; PKA-R2B act: inactive; PAFAH1B2 FP inh: inactive

What do the screens show for `COc1ccc(NC(=O)C(=O)NCCC2CCCCN2S(=O)(=O)c2cccs2)cc1` (configuration not stated)?
PAFAH2 inh: inactive; PKA-R1A act: inactive; PAFAH1B3 inh: inactive; pPAFAH FP inh: inactive; PKA-R2B act: inactive; PAFAH1B2 FP inh: inactive

Results for CCN(c1ccccc1)S(=O)(=O)c1ccc(OC)c(NC(=O)Cc2ccc(OC)c(OC)c2)c1 ?
PAFAH2 inh: inactive; PKA-R1A act: inactive; PAFAH1B3 inh: inactive; pPAFAH FP inh: inactive; PKA-R2B act: inactive; PAFAH1B2 FP inh: inactive

What do the screens show for `NS(=O)(=O)c1cccc(C(=O)N2CCCc3ccccc32)c1`?
PKA-R1A act: inactive; PKA-R2B act: inactive

Results for Cc1cc(C)c2c(-n3cccc3)c(C(=O)NNS(=O)(=O)c3ccccc3)sc2n1 ?
PAFAH2 inh: inactive; PKA-R1A act: inactive; PAFAH1B3 inh: inactive; pPAFAH FP inh: inactive; PKA-R2B act: inactive; PAFAH1B2 FP inh: inactive

What do the screens show for `CN(C)c1ccc(N/C(=N\S(=O)(=O)c2cccs2)c2ccccc2)cc1`?
PAFAH2 inh: 57.1; PKA-R1A act: inactive; PAFAH1B3 inh: inactive; pPAFAH FP inh: inactive; PKA-R2B act: inactive; PAFAH1B2 FP inh: inactive; PAFAH2 confirm: 54.3

Results for CC(=O)Nc1ccc(NC(=O)COC(=O)c2ccccc2SCC(=O)N2CCCC2)cc1 ?
PAFAH2 inh: inactive; PKA-R1A act: inactive; PAFAH1B3 inh: inactive; pPAFAH FP inh: inactive; PKA-R2B act: inactive; PAFAH1B2 FP inh: inactive

Results for CCCC(C)NC(=O)COC(=O)c1cccc(NS(C)(=O)=O)c1 (configuration not stated) ?
PAFAH2 inh: 37; PKA-R1A act: inactive; PAFAH1B3 inh: inactive; pPAFAH FP inh: inactive; PKA-R2B act: inactive; PAFAH1B2 FP inh: inactive; PAFAH2 confirm: inactive

How did C=CCOc1ccc(/C=C/C(=O)OCC(=O)NCc2ccco2)cc1 do in these assays?
PAFAH2 inh: 46; PKA-R1A act: inactive; PAFAH1B3 inh: inactive; pPAFAH FP inh: inactive; PKA-R2B act: inactive; PAFAH1B2 FP inh: inactive; PAFAH2 confirm: 36

What do the screens show for `C=C(C)c1cccc(C(C)(C)NC(=O)NNC(=O)c2ccccc2O)c1`?
PAFAH2 inh: 35; PKA-R1A act: inactive; PAFAH1B3 inh: inactive; pPAFAH FP inh: inactive; PKA-R2B act: inactive; PAFAH1B2 FP inh: inactive; PAFAH2 confirm: inactive

Results for COc1cc(C(C)=O)ccc1COc1ccc(C(=O)OCC(=O)NC(C)(C)C)cc1OC ?
PAFAH2 inh: 73.5; PKA-R1A act: inactive; PAFAH1B3 inh: inactive; pPAFAH FP inh: inactive; PKA-R2B act: inactive; PAFAH1B2 FP inh: inactive; PAFAH2 confirm: 79.1

What do the screens show for `CCOC(=O)c1c(CN2CCNCC2)nc2ccc(Cl)cc2c1-c1ccccc1`?
PAFAH2 inh: inactive; PKA-R1A act: inactive; PAFAH1B3 inh: inactive; PKA-R2B act: inactive; PAFAH1B2 FP inh: inactive

How did Cc1sc(NC(=O)CN(C(=O)c2ccccc2F)C2CCCC2)c(C(N)=O)c1C do in these assays?
PAFAH2 inh: inactive; PKA-R1A act: inactive; PAFAH1B3 inh: inactive; pPAFAH FP inh: inactive; PKA-R2B act: inactive; PAFAH1B2 FP inh: inactive

How did O=C1NC(=S)S/C1=C\C=C\c1ccc([N+](=O)[O-])o1 do in these assays?
PAFAH2 inh: 43; PKA-R1A act: inactive; PAFAH1B3 inh: inactive; PKA-R2B act: inactive; PAFAH1B2 FP inh: inactive; PAFAH2 confirm: inactive

What do the screens show for `NC(=O)c1ccsc1NC(=O)COC(=O)c1cnccn1`?
PAFAH2 inh: inactive; PKA-R1A act: inactive; PAFAH1B3 inh: inactive; pPAFAH FP inh: inactive; PKA-R2B act: inactive; PAFAH1B2 FP inh: inactive

How did COc1ccccc1CC(=O)Nc1ccc([N+](=O)[O-])cc1O do in these assays?
PAFAH2 inh: 34.5; PKA-R1A act: inactive; PAFAH1B3 inh: inactive; pPAFAH FP inh: inactive; PKA-R2B act: inactive; PAFAH1B2 FP inh: inactive; PAFAH2 confirm: inactive

Results for O=C(Nc1ccc(NS(=O)(=O)c2ccccc2)c(Cl)c1)c1ccccc1 ?
PAFAH2 inh: inactive; PKA-R1A act: inactive; PAFAH1B3 inh: inactive; PKA-R2B act: inactive; PAFAH1B2 FP inh: inactive

How did COc1ccc([C@@H]2C[C@H]3[C@@H](CN2S(=O)(=O)c2ccccc2)C(=O)C[C@@H](c2ccccc2)N3S(=O)(=O)c2ccc(C)cc2)cc1 do in these assays?
PKA-R1A act: inactive; PKA-R2B act: inactive

Results for O=C(COC(=O)/C=C/c1ccc([N+](=O)[O-])cc1)NCc1ccco1 ?
PAFAH2 inh: inactive; PKA-R1A act: inactive; PAFAH1B3 inh: inactive; pPAFAH FP inh: inactive; PKA-R2B act: inactive; PAFAH1B2 FP inh: inactive

What do the screens show for `O=C(COC(=O)c1ccc2ncsc2c1)Nc1ncc(Cl)cc1Cl`?
PAFAH2 inh: 31.1; PKA-R1A act: inactive; PAFAH1B3 inh: inactive; pPAFAH FP inh: inactive; PKA-R2B act: inactive; PAFAH1B2 FP inh: inactive; PAFAH2 confirm: inactive

Results for O=S(=O)(c1ccc(Cl)cc1)N1CCCCCC1 ?
PAFAH2 inh: inactive; PKA-R1A act: inactive; PAFAH1B3 inh: inactive; pPAFAH FP inh: inactive; PKA-R2B act: inactive; PAFAH1B2 FP inh: inactive

What do the screens show for `COc1ccccc1CC(=O)Nc1ccccc1O`?
PAFAH2 inh: 58.4; PKA-R1A act: inactive; PAFAH1B3 inh: inactive; pPAFAH FP inh: inactive; PKA-R2B act: inactive; PAFAH1B2 FP inh: inactive; PAFAH2 confirm: 59.6

How did COc1cccc(NC(=O)CN(C)C(=O)c2ccc(NC(=O)CC3SC(N4CCCC4)=NC3=O)cc2)c1 (configuration not stated) do in these assays?
PAFAH2 inh: inactive; PKA-R1A act: inactive; PAFAH1B3 inh: inactive; PKA-R2B act: inactive; PAFAH1B2 FP inh: inactive

How did COc1cccc(/C=C2\SC(=S)N(NS(=O)(=O)c3ccc(C)cc3)C2=O)c1OC do in these assays?
PAFAH2 inh: 32.8; PKA-R1A act: inactive; PAFAH1B3 inh: inactive; pPAFAH FP inh: inactive; PKA-R2B act: inactive; PAFAH1B2 FP inh: inactive; PAFAH2 confirm: inactive

Screening data (PubChem BioAssay)
